# Compounds without any hit were thinned out: in the full panel of roughly 79,000, 15% have a hit. Unmarked numbers belong to inactive results. Active and inactive are the calls of the source. Rule as the data show it: active = growth inhibition above about 70%; inactive = the rest.
# Assays:
# [1] = NCI Yeast Anticancer Drug Screen. Data for the rad50 strain (AID 155);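 also: 0% = growth of vehicle-only cultures of the same strain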; conditions: S. cerevisiae rad50 strain growth inhibition; at 50.0 µM; active compounds read high
# Procedure, shortened: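 Yeast carrying a defined DNA repair defect were exposed to test compounds, and growth was compared with vehicle-treated controls to give percent inhibition.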
# [2] = NCI Yeast Anticancer Drug Screen. Data for the mec2-1 strain (AID 157); conditions: S. cerevisiae mec2-1 strain, at 50.0 µM, active compounds read high
# Procedure, shortened: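 Compounds were applied to mec2-1 yeast cells. Their growth was then compared with that of vehicle-treated cultures to give growth inhibition.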
# [3] = NCI Yeast Anticancer Drug Screen. Data for the sgs1 mgt1 strain (AID 161);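 also: 0% = growth of cultures given vehicle only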; conditions: S. cerevisiae sgs1 mgt1 strain, at 50.0 µM, active compounds read high
# Procedure, shortened: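 Compounds are added to genetically altered yeast, and growth is compared with cultures given vehicle alone to give percent inhibition.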
# [4] = NCI Yeast Anticancer Drug Screen. Data for the cln2 rad14 strain (AID 165);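 also: 0% = growth equal to vehicle treated cultures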; conditions: S. cerevisiae cln2 rad14 strain, at 50.0 µM, active compounds read high
# Procedure, shortened: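 Strain: cln2 rad14 yeast, altered in cell cycle control and DNA damage repair. Read-out: growth inhibition vs vehicle.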
# [5] = NCI Yeast Anticancer Drug Screen. Data for the bub3 strain (AID 167); conditions: S. cerevisiae bub3 mutant strain, at 50.0 µM, active compounds read high
# Procedure, shortened: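 Compounds were applied to a genetically altered yeast strain carrying a cell-cycle control defect. Growth inhibition was scored against vehicle-treated controls.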
# [6] = NCI Yeast Anticancer Drug Screen. Data for the mlh1 rad18 strain (AID 175); conditions: S. cerevisiae mlh1 rad18 strain growth inhibition; at 50.0 µM; active compounds read high
# Procedure, shortened: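 A repair-deficient yeast strain is exposed to test compound, and growth is scored relative to vehicle-treated controls.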
SMILES,growth inhibition [1],growth inhibition [2],growth inhibition [3],growth inhibition [4],growth inhibition [5],growth inhibition [6]
O=C(OCC(Cl)(Cl)Cl)N1[C@H]2C3=C(CCC3)[C@@H]([C@H]3O[C@H]32)N1C(=O)OCC(Cl)(Cl)Cl,-38.8%,-8.35%,-1.9%,20.7%,10%,2.3%
CCC(C)NC(=O)C(C)C (stereo not drawn),2.7%,-3.6%,-2.9%,-32.8%,-3.3%,16.4%
COC(=O)Cc1onc(-c2ccccc2)c1[N+](=O)[O-],-17.3%,-12.2%,-4.8%,19.9%,28.9%,32%
CCO/C=C1/N=C(c2cc([N+](=O)[O-])cc([N+](=O)[O-])c2C)OC1=O,10.6%,6.85%,-6.45%,-58.2%,-35%,15.1%
Cc1ccc(Cl)c2c1C(=O)c1ccccc1C2=O,24.2%,7.65%,3.3%,14.8%,5.6%,23.9%
C#CC(C)(O)CCCCCCC (stereo not drawn),18.3%,-27.1%,4%,-22.8%,-12.4%,5%
CC(=O)Oc1ccc2c(=O)c(C(C)=O)coc2c1,7.45%,-11.3%,-3.15%,14.4%,4.2%,14.7%
O=C1CC2C(=O)N(Cc3ccccc3)C1C=C2S(=O)(=O)c1ccccc1 (stereo not drawn),-15.7%,21.6%,36.8%,4.25%,-1.3%,4.9%
C/C(=C/OS(=O)(=O)C(F)(F)F)c1ccccc1,-22.3%,-0.2%,-3.2%,-8.55%,-1.5%,4.25%
CCCCCCCCCCOC(=O)C(C)O (stereo not drawn),8.4%,2.95%,5.35%,5.55%,-16.3%,-4.75%
O=C(O)CCN1C(=S)CSC1=S,-5.35%,-18.4%,-38.5%,8.9%,-33.9%,-24.2%
c1ccc2c3c([nH]c2c1)C1(CCCCC1)c1c([nH]c2ccccc12)C31CCCCC1,-19.6%,2.2%,-8.9%,9.9%,-20.4%,-10.9%
CCOC(=O)N1N(C(=O)c2ccccc2)C(=O)CC1(C)C,-3.15%,8.2%,1.5%,-16.1%,-6.8%,-24.2%
Cc1ccc(NC(=O)Oc2ccccc2C(=O)OCc2ccccc2)cc1,5.3%,7.1%,6.25%,20.1%,8.25%,1.25%
COc1ccc2c(c1)OCCN(C)OC2c1cccc(Cl)c1 (stereo not drawn),-4.55%,-6.45%,-7.15%,-5.15%,9.4%,6.7%
COc1ccccc1NC(=O)C1=C(C)NC(C)=C(C(=O)Nc2ccccc2OC)C1C1=CC=COC1,-30.4%,-12.8%,-25.9%,-1.1%,13.1%,-15.5%
Cc1c(Cl)c(N)c(Cl)c(Cl)c1Cl,15.7%,-4.5%,19.1%,-7.3%,28.6%,8.75%
CC(=O)c1c(C)c([N+](=O)[O-])c(C)c([N+](=O)[O-])c1C,2.1%,11.9%,-8.9%,-94.8%,23.4%,7.3%
O=C(O)C1(Br)CC1(c1ccccc1)c1ccccc1 (stereo not drawn),28.2%,5.25%,3.65%,-14.1%,-0.7%,26.1%

SMILES,growth inhibition [1],growth inhibition [2],growth inhibition [3],growth inhibition [4],growth inhibition [5],growth inhibition [6]
CC(=O)Nc1cc2ccccc2c(Br)n1,-14.9%,6.55%,-4.65%,-13.1%,-9.95%,-6.15%
N#CCCN1C(=O)C2(CCC#N)CCCCC2(O)N=C1c1ccccc1 (stereo not drawn),-7.35%,6.15%,16.5%,-0.5%,15.2%,7.7%
N=c1nc2ccc3ccccc3c2nn1-c1ccc([N+](=O)[O-])cc1,88% (active),16.4%,13.8%,-5.4%,18.6%,27.2%
O=CC(NC(=O)N(CCF)N=O)C(O)C(O)C(O)CO (stereo not drawn),-15%,-4.05%,2.5%,-15.6%,1.3%,-44.4%
O=c1c2cc(-c3ccccc3)sc2nc2n1N=C(c1ccccc1)CS2,-1.35%,-2.7%,-12.9%,21.3%,-2.85%,-18.6%
COc1cc2c(cc1O)C1CC(CC3CCCCN31)OC(=O)/C=C\c1ccc(O)c-2c1 (stereo not drawn),-28.1%,-48.3%,-31.2%,20.8%,-43.9%,-54.2%
CCOC(=O)C1SC(=Nc2ccc(Cl)c(Cl)c2)N=C1C (stereo not drawn),-29.9%,-2.8%,-6.4%,5.9%,-11.7%,-10.1%
CC1=C(C(=O)O)CCCO1,-7.6%,7.75%,10.2%,-3%,-3.75%,25.7%
O=C(CC(=O)c1ccc(Cl)cc1)c1ccc(Cl)cc1,12.9%,14.5%,-3.95%,0.35%,8.9%,4.45%
CC(=O)C(C)CCOC1(C)OCCC1C (stereo not drawn),-7.4%,5.25%,-13.1%,-22.2%,-36.4%,7%
CCOC(C)(C(=O)O)c1cccc2ccccc12 (stereo not drawn),-20.4%,-11%,-7.95%,0.4%,-8.8%,14.8%
Cc1n[nH]c(=O)n1-n1cccc1,-10.1%,-5.35%,-35.5%,7.1%,-37.2%,2.55%
O=c1[nH][nH]c(=O)c2[nH]cnc12,-11.9%,-8.2%,29.1%,-62.6%,-6.3%,-10%
CCO/C=C1/N=C(c2ccc(OC)c(OC)c2)OC1=O,-6.3%,5.6%,18.6%,-67.8%,-7.2%,12.2%
CCOC(=O)CC1c2ccc(O)cc2OC(=O)C1c1ccc(N)cc1 (stereo not drawn),-29.1%,-17.5%,-14.8%,-4.6%,-19.2%,-13.6%
CCOC(=O)c1c2c(c(-c3ccccc3)n1C)C(=O)C(C)=C(C)C2=O,-10.8%,-2.4%,-10.2%,-28.9%,1.05%,-6.65%
CCOC(=O)C1Cc2cc(C)c(C)cc2N(C)C1=O (stereo not drawn),7.6%,-10.2%,5.9%,-22.5%,22.1%,-3.6%
C=Cn1c2ccccc2c2ccccc21,46.9%,18.9%,26.9%,15.2%,-6.75%,-0.55%
CC1(C)CC(OP(=O)(OC2CC(C)(C)N(O)C(C)(C)C2)c2ccccc2)CC(C)(C)N1O,32.1%,8.45%,11.1%,-21.1%,6.3%,6.5%

# — PubChem BioAssay (NCI)
